For eight molecules, growth results are on record in PubChem BioAssay (NCI).

SMILES strings stand for the structures. About 83,000 compounds went through this panel and 20% of them were active in at least one assay; those are over-represented in the sample as a whole.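 In brief: 96-well plates, 48 h treatment, single concentration, percent growth endpoint.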 Unmarked numbers belong to inactive results. Active and inactive are the calls of the source. Rule for the calls: active = growth percent below 10; inactive = the rest.

Among the test systems are DU-145 prostate; K-562 leukemia; MALME-3M melanoma; MDA-MB-231 breast; RXF 393 renal; SF-268 CNS; SF-295 CNS; SF-539 CNS; UACC-257 melanoma; M14 melanoma; HCT-15 colon; HT29 colon; SNB-75 CNS; SNB-19 CNS; U251 CNS; PC-3 prostate; SK-MEL-5 melanoma; UACC-62 melanoma; LOX IMVI melanoma; SK-MEL-28 melanoma.
Test in all cases: NCI-60 one-dose screen, 48 h (100 = growth as untreated, 0 = no growth, -100 = all killed)
Common to all, as to conditions: 10 µM unless noted

As for `Cc1ccc(Nc2ccc(Nc3ccc(C)cc3)c3c2C(=O)c2cccc(O)c2C3=O)cc1`, the growth was 114% with DU-145 prostate; 94.3% in the test with K-562 leukemia; 120% with MALME-3M melanoma; 88.7% with MDA-MB-231 breast; 110% with RXF 393 renal; 104% in the test with SF-268 CNS. The growth with SF-295 CNS is 126%; in the test with SF-539 CNS, 105%; in the test with UACC-257 melanoma it was 105%; in the test with M14 melanoma it was 104%; in the test on HCT-15 colon, 100%; in the test with HT29 colon it was 117%. For the same molecule, the growth in the test on SNB-75 CNS is 93.8%; in the test with SNB-19 CNS it was 104%; in the test with U251 CNS, 104%; in the test on PC-3 prostate, 78.9%; in the test with SK-MEL-5 melanoma, 95.9%; in the test with UACC-62 melanoma it was 87.1%. The figures for the growth in the test on LOX IMVI melanoma and in the test on SK-MEL-28 melanoma were 91.5% and 118%, respectively.

Regarding `CCOC(CN=Cc1cc(C)c2[nH]c3ccccc3c2c1C)OCC`, the growth was 101% in the test on DU-145 prostate; 95.1% in the test on K-562 leukemia; 124% in the test on MALME-3M melanoma; 108% with MDA-MB-231 breast; 102% with RXF 393 renal; 92.5% in the test on SF-268 CNS. Further, the growth was 92.4% with SF-295 CNS; 100% in the test with SF-539 CNS; 90.3% with UACC-257 melanoma; 94.4% in the test with M14 melanoma; 97.8% in the test with HCT-15 colon; 108% with HT29 colon. The growth in the test on SNB-75 CNS was 88.9%; in the test on SNB-19 CNS, 91.9%; in the test with U251 CNS, 89.5%; with PC-3 prostate, 101%; in the test with SK-MEL-5 melanoma, 105%; in the test on UACC-62 melanoma, 71.3%. Besides, the growth with LOX IMVI melanoma is 96.3%; in the test with SK-MEL-28 melanoma it was 103%.

In the case of `CCCCCCN(CCCCCC)c1ccc(/C=C2/SC(=O)N(c3nc(N4CCCC4)nc(N4CCCC4)n3)C2=O)c(C)c1`, the growth in the test on DU-145 prostate was 77.3%; with K-562 leukemia, 37.5%; with MALME-3M melanoma, 71.5%; with MDA-MB-231 breast, 85.7%; in the test with RXF 393 renal, 84.7%; with SF-268 CNS it was 73.2%. Further, the growth was 56.7% with SF-295 CNS; 114% in the test with SF-539 CNS; 72.6% with UACC-257 melanoma; 69.3% in the test with M14 melanoma; 57.9% with HCT-15 colon; 51.8% in the test with HT29 colon. Moreover, the growth is 83.3% in the test with SNB-75 CNS; 84.4% in the test on SNB-19 CNS; 53.9% with U251 CNS; 53.2% in the test with PC-3 prostate; 58.6% with SK-MEL-5 melanoma; 52.7% with UACC-62 melanoma. The growth in the test on LOX IMVI melanoma is 71.8%; with SK-MEL-28 melanoma, 74.3%.

For the molecule `O=C(c1ccccc1)c1c(/C=C/c2ccccc2)nc2ccccc2c1/C=C/c1ccc(Br)cc1`, the growth with DU-145 prostate was 105%; in the test with K-562 leukemia it was 97.3%; in the test on MALME-3M melanoma, 106%; in the test with MDA-MB-231 breast, 100%; in the test with RXF 393 renal it was 104%; with SF-268 CNS, 91.6%. Also, the growth is 101% in the test with SF-295 CNS; 106% in the test on SF-539 CNS; 99.8% in the test with UACC-257 melanoma; 96.8% in the test on M14 melanoma; 108% with HCT-15 colon; 102% in the test with HT29 colon. The growth in the test on SNB-75 CNS is 83.1%; with SNB-19 CNS, 88.9%; in the test with U251 CNS it was 95.9%; in the test on PC-3 prostate it was 90.2%; in the test with SK-MEL-5 melanoma, 101%; in the test with UACC-62 melanoma it was 82%. In addition, the growth in the test with LOX IMVI melanoma was 90.6%; with SK-MEL-28 melanoma it was 108%.

Consider `CCN1C(=O)N(CC)C2Nn3c(s/c(=C4\C(=O)N(C)c5ccccc54)c3=O)=NC21` (stereo not given), for which the growth with DU-145 prostate was 18.1%; with K-562 leukemia, 14.9%; in the test with MALME-3M melanoma, 48.3%; in the test with MDA-MB-231 breast it was 43.6%; in the test with RXF 393 renal, -17.4% (active); in the test with SF-268 CNS, 55.5%. The growth was 52.2% with SF-295 CNS; 9.32% (active) in the test on SF-539 CNS; 61.8% in the test with UACC-257 melanoma; 13.1% in the test with M14 melanoma; 29.7% in the test with HCT-15 colon; 74.9% in the test with HT29 colon. Moreover, the growth with SNB-75 CNS is 9.74% (active); in the test on SNB-19 CNS, 56.5%; with U251 CNS, 39.7%; in the test with PC-3 prostate it was 27.8%; in the test on SK-MEL-5 melanoma, 36.4%; in the test with UACC-62 melanoma it was 51%. Besides, the growth in the test on LOX IMVI melanoma was 55.9%; in the test on SK-MEL-28 melanoma, 59.3%.

Turning to `c1ccc2cc3nc4cc5ccccc5cc4nc3cc2c1`, the growth in the test with DU-145 prostate is 110%; in the test on K-562 leukemia, 95.1%; with MALME-3M melanoma it was 134%; in the test with MDA-MB-231 breast, 86.6%; with RXF 393 renal, 137%; in the test on SF-268 CNS it was 97.7%. In addition, the growth in the test with SF-295 CNS is 134%; in the test on SF-539 CNS, 108%; in the test on UACC-257 melanoma, 98.2%; in the test with M14 melanoma, 101%; in the test with HCT-15 colon it was 96.9%; in the test with HT29 colon it was 103%. For the same molecule, the growth is 89.3% with SNB-75 CNS; 97.2% with SNB-19 CNS; 101% in the test on U251 CNS; 85% with PC-3 prostate; 102% with SK-MEL-5 melanoma; 96.5% with UACC-62 melanoma. In addition, the growth with LOX IMVI melanoma was 86.1%; with SK-MEL-28 melanoma, 96.9%.

Regarding `CCCCCCCCCCCCCCCCCC1=NCCN1CCOC1=C(Cl)C(=O)c2ccccc2C1=O`, the growth is 109% in the test on DU-145 prostate; 21.7% in the test on K-562 leukemia; 67.1% in the test on MALME-3M melanoma; 55.9% with MDA-MB-231 breast; 102% in the test with RXF 393 renal; 91.2% in the test with SF-268 CNS. The growth with SF-295 CNS was 108%; in the test with SF-539 CNS it was 104%; in the test with UACC-257 melanoma it was 72.3%; with M14 melanoma it was 83.1%; in the test with HCT-15 colon, 55.4%; in the test on HT29 colon it was 65%. For the same molecule, the growth with SNB-75 CNS is 87.4%; with SNB-19 CNS, 81.4%; with U251 CNS, 66.4%; in the test on PC-3 prostate, 55.3%; in the test on SK-MEL-5 melanoma, 103%; in the test on UACC-62 melanoma, 40.6%. Also, the growth was 66.6% with LOX IMVI melanoma and 92.1% in the test with SK-MEL-28 melanoma.

On to `Cn1c(-c2c(N)n(Cc3ccc(C(F)(F)F)cc3)c3nc(C#N)c(C#N)nc23)nc2ccccc21`, for which the growth in the test with DU-145 prostate was -4.79% (active); in the test on K-562 leukemia, -30.7% (active); with MALME-3M melanoma, -23.9% (active); in the test on MDA-MB-231 breast, -13.2% (active); in the test with RXF 393 renal, 4.46% (active); with SF-268 CNS, 43.3%. Also, the growth in the test with SF-295 CNS is -27.5% (active); in the test on SF-539 CNS, 8.23% (active); in the test on UACC-257 melanoma, 6.78% (active); with M14 melanoma, 16.2%; in the test on HCT-15 colon, 12.5%; with HT29 colon, 9.72% (active). Further, the growth in the test on SNB-75 CNS was 15.1%; in the test with SNB-19 CNS, 21.3%; in the test with U251 CNS it was 5.09% (active); with PC-3 prostate, -26.6% (active); with SK-MEL-5 melanoma it was -10.4% (active); with UACC-62 melanoma, 18.6%. In addition, the growth was 2.4% (active) in the test with LOX IMVI melanoma and 28.8% in the test on SK-MEL-28 melanoma.
